Source: PubChem BioAssay (Tox21)
Values joined by “and” are separate entries in the source; they are usually repeats but may differ in a detail not shown here. Identical values can stand only once. Records with an inconclusive call do not appear. Where a call stands in place of a potency, no number is given. A number with no mark means an inactive call. Active and inactive are the calls of the source. Calls follow the shape of the dose curve; as a rule, active = well fitted cell-killing curve with a large enough effect in the repeat runs; inconclusive = weak or mixed curves, or effect the other way; inactive = no such curve, though single readings can be large or run the other way.

Experiment: qHTS assay to identify small molecule antagonists of the peroxisome proliferator-activated receptor gamma (PPARg) signaling pathway - cell viability counter screen (AID 743194); also: nearly all actives have a fitted effect of over 55% in size
Details: PPARg-bla HEK293H viability, CellTiter-Glo luminescence, 17 h; Potency: co-treated with 50 nM rosiglitazone; series mostly up to 62.6 µM
Text: U.S. Tox21 Program National Center for Advancing Translational Sciences [NCATS] NIH Chemical Genomics Center [NCGC] U.S. Environmental Protection Agency [EPA] National Institutes of Environmental Health Sciences [NIEHS] National Toxicology Program [NTP] U.S. Food and Drug Administration [FDA] Tox21 Assay Overview: The peroxisome proliferator-activated receptors (PPARs) are lipid-activated transcription factors of the nuclear receptor superfamily with three distinct subtypes namely PPAR alpha, PPAR delta (also called PPAR beta) and PPAR gamma (PPARg). All these subtypes heterodimerize with Retinoid X receptor (RXR) and these heterodimers regulate transcription of various genes. PPAR-gamma receptor (glitazone receptor) is involved in the regulation of glucose and lipid metabolism. To identify the compounds that activate PPAR-gamma signaling, GeneBLAzer PPAR gamma UAS-bla HEK293H cell line (Invitrogen, Carlsbad, CA, USA) containing a beta-lactamase reporter gene under the control of an Upstream Activator Sequence (UAS) was used to screen the Tox21 compound library. The cytotoxicity of the Tox21 compound library against the PPARg-bla cell line was tested in parallel by measuring the cell viability using CellTiter-Glo assay in the same wells.
Tox21 Assay Protocol Summary: PPARg-bla cells were dispensed at 3000 cells/5uL/well in 1536-well black wall/clear bottom plates using a Multidrop Combi (Thermo Fisher Scientific, Waltham, MA) dispenser. After the assay plates were incubated at 37 C and 5% CO2 for 5 h, 23 nL of compounds dissolved in DMSO, positive controls or DMSO only was transferred to the assay plate by a Pintool station (Kalypsys, San Diego, CA), followed by addition of 1ul Rosiglitazone (50 nM, final concentration in the wells). The assay plates were incubated at 37 C for 17 h, and then 1 uL of LiveBLAzerTM B/G FRET substrate was added using a Bioraptr Flying Reagent Dispenser (FRD) workstation (Beckman Coulter, Indianapolis, IN, USA). The assay plates were incubated at room temperature for 1 h and fluorescence intensity was measured by an Envision plate reader (PerkinElmer, Shelton, CT). For cell viability readout that measures cytotoxicity, 4 ul/well of CellTiter-Glo reagent was added into the assay plates using a Flying Reagent Dispenser. After 30 min incubation at room temperature, the luminescence intensity in the plates was measured using a ViewLux plate reader (PerkinElmer).
Potency is read from the fitted curve at half-maximal effect.

**Q.** For `O=Cc1ccc2c(c1)OCO2`, which Potency is on record?
**A.** The Potency was “inactive”.

**Q.** With `O=C1NCN(c2ccccc2)C12CCN(CCCOc1ccc(F)cc1)CC2` as the compound, how does the Potency read?
**A.** The Potency was “inactive”.

**Q.** With `COC(N)=O` as the compound, how does the Potency read?
**A.** Its Potency is “inactive”.

**Q.** Which Potency does the source give for `COCCOCCO` here?
**A.** Its Potency is “inactive”.

**Q.** Which Potency does the source give for `CCO[C@H]1O[C@@H]2OC3(C)CC[C@H]4[C@H](C)CC[C@@H]([C@H]1C)[C@@]24OO3` here?
**A.** The Potency was “inactive”.

**Q.** For `CCCN(CCCl)c1c([N+](=O)[O-])cc(C(F)(F)F)cc1[N+](=O)[O-]`, which Potency is on record?
**A.** Its Potency is “inactive”.

**Q.** For `C=COC(C)=O`, which Potency is on record?
**A.** The Potency was “inactive”.

**Q.** For `[O-][Cl+]O`, which Potency is on record?
**A.** Its Potency is “inactive”.

**Q.** With `NC(=O)CI` as the compound, how does the Potency read?
**A.** Its Potency is “inactive”.

**Q.** For `c1ccoc1`, which Potency is on record?
**A.** Its Potency is “inactive”.

**Q.** Which Potency does the source give for `O=C(O)C1(c2ccc3c(c2)OC[C@H](Cc2ccc(-c4ccccc4)cc2)[C@H]3O)CCCC1` here?
**A.** Its Potency is 43.6 µM (active).

**Q.** Which Potency does the source give for `O=C(O)C(F)(F)C(F)(F)C(F)(F)C(F)(F)C(F)(F)C(F)(F)C(F)(F)C(F)(F)C(F)(F)C(F)(F)F` here?
**A.** Its Potency is “inactive”.

**Q.** With `O=C(NC(=O)c1c(F)cccc1F)Nc1cc(Cl)c(Oc2ncc(C(F)(F)F)cc2Cl)c(Cl)c1` as the compound, how does the Potency read?
**A.** The Potency was “inactive”.

**Q.** For `NCC(CC(=O)O)c1ccc(Cl)cc1` (stereo not given), which activity change, negative = cytotoxicity is on record?
**A.** The activity change, negative = cytotoxicity was -16.4% [at 0.55 µM].

**Q.** With `Nc1ccc([N+](=O)[O-])cc1[N+](=O)[O-]` as the compound, how does the Potency read?
**A.** Its Potency is “inactive”.

**Q.** With `O=C(Nc1ccccc1)Nc1cnns1` as the compound, how does the Potency read?
**A.** The Potency was “inactive”.

**Q.** Which Potency does the source give for `OCCCBr` here?
**A.** Its Potency is “inactive”.

**Q.** Which Potency does the source give for `CCOC(=O)[C@]1(c2ccccc2)Oc2ccccc2[C@@H]1N` here?
**A.** Its Potency is “inactive”.

**Q.** Which Potency does the source give for `CC(C)(C)c1cc([N+](=O)[O-])cc([N+](=O)[O-])c1O` here?
**A.** The Potency was 0.435 µM (active).

**Q.** With `ClCc1cccc(Cl)c1` as the compound, how does the Potency read?
**A.** The Potency was “inactive”.

**Q.** Which Potency does the source give for `O=C(O)COc1ccc(Cl)cc1` here?
**A.** Its Potency is “inactive”.

**Q.** Which Potency does the source give for `CCc1ccc(C(=O)NN(C(=O)c2cc(C)cc(C)c2)C(C)(C)C)cc1` here?
**A.** The Potency was “inactive”.

**Q.** Which Potency does the source give for `O=C(NCc1cccnc1)Nc1ccc([N+](=O)[O-])cc1` here?
**A.** Its Potency is “inactive”.

**Q.** Which Potency does the source give for `Clc1ccc(C(OCCN2CCCCC2)c2ccccc2)cc1` (stereo not given) here?
**A.** The Potency was “inactive”.

**Q.** For `N#CCC#N`, which Potency is on record?
**A.** Its Potency is “inactive”.

**Q.** For `O=C(O)c1ccccc1C(=O)Nc1cccc2ccccc12`, which Potency is on record?
**A.** The Potency was “inactive”.

**Q.** For `C(=NC1CCCCC1)=NC1CCCCC1`, which Potency is on record?
**A.** The Potency was 4.93 µM (active) and 3.47 µM (active).

**Q.** For `Brc1ccc(Oc2ccccc2)cc1`, which Potency is on record?
**A.** Its Potency is “inactive”.

**Q.** Which Potency does the source give for `CCCN(CC1CC1)c1c([N+](=O)[O-])cc(C(F)(F)F)cc1[N+](=O)[O-]` here?
**A.** Its Potency is “inactive”.

**Q.** For `CC(Cl)C(C)Cl` (stereo not given), which Potency is on record?
**A.** Its Potency is “inactive”.

**Q.** For `C[N+](C)(C)CCCl`, which Potency is on record?
**A.** Its Potency is “inactive”.

**Q.** For `CC/C(=N\OC/C=C/Cl)C1=C(O)CC(C2CCOCC2)CC1=O` (stereo not given), which Potency is on record?
**A.** Its Potency is “inactive”.

**Q.** With `COc1c(C(C)(C)C)cc([N+](=O)[O-])c(C)c1[N+](=O)[O-]` as the compound, how does the Potency read?
**A.** The Potency was “inactive”.

**Q.** Which Potency does the source give for `C=CCCl` here?
**A.** Its Potency is “inactive”.

**Q.** Which Potency does the source give for `O=C(CBr)c1ccccc1` here?
**A.** The Potency was “inactive”.

**Q.** With `BrCCCCBr` as the compound, how does the Potency read?
**A.** The Potency was “inactive”.

**Q.** Which Potency does the source give for `Cc1ccc(N)cc1C` here?
**A.** Its Potency is “inactive”.

**Q.** For `NNC(=O)c1cccnc1`, which Potency is on record?
**A.** The Potency was “inactive”.

**Q.** For `CCOc1ccc(C(C)(C)COCc2cccc(Oc3ccccc3)c2)cc1`, which Potency is on record?
**A.** The Potency was “inactive”.

**Q.** For `CCCCCCCCCCOC(=O)c1ccccc1C(=O)OCCCCCCCCCC`, which Potency is on record?
**A.** The Potency was “inactive”.
